# Assay results reported in PubChem BioAssay AID774 (SRMLSC, 2007).
# In all, about 65,000 compounds went through this assay and about 15 (0.02%) were called active. These entries were drawn from the full list. Unmarked numbers belong to inactive results.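 How the source made its calls: active means single-dose screening hits from any of four coupled enzyme assays that gave an IC50 when retested across doses; inconclusive means no clear call, values can overlap the other calls; inactive means the rest.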
# Test: inhibitors of PK/LDH coupling enzymes, profiling panel, artefact control, biochemical, MLSMR library (AID 774);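 further: the DPM-DC format reads NADH fluorescence rather than 340 nm absorbance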
# Settings: coupled PK/LDH NADH assays, four targets; at 10 µM; active compounds read high
row,SMILES,inhibition
1,CC(C)[C@H](NC(=O)Nc1ccc(S(N)(=O)=O)cc1)C(=O)O,2%
2,C/C(N)=C(\C#N)C(=O)NCCc1ccccn1,5%
3,O=C(Cn1c(=O)sc2ccccc21)Nc1nc2c(s1)CCCC2,5%
4,c1ccc2c(c1)OCC(c1nn3cnnc3s1)O2 (centres undefined),3%
5,COc1cccc(-c2cc3nc4c(c(N5CCC6(CC5)OCCO6)n3n2)CCCC4)c1,4%
6,C=CCc1cccc2cc(C(=O)N3CCN(C(=O)OCC)CC3)c(=O)oc12,4%
7,CCOC(=O)CC1C(=O)NCCN1C(=O)COc1ccc(Br)cc1C (centres undefined),4%
8,Cc1nn(-c2ccccc2)c2[nH]c(C(F)(F)F)cc(=O)c12,3%
9,O=[n+]1c2c(n([O-])c3cc(Br)ccc31)CCC2,5%
10,CC(C)CCNc1nc(N2CCCC2)c2c(c1C#N)CCN(C)C2,7%
11,COc1ccc(N2C(=O)CCC(C(=O)Nc3ccccn3)C2c2ccc(OC)c(OC)c2)cc1 (centres undefined),2%
12,Cc1ccc(S(=O)(=O)c2nc(NCCCn3ccnc3)sc2Cl)cc1,6%
13,COc1ccc(N(CC(=O)NC(C)(C)C)C(=O)c2ccco2)cc1,1%
14,CCOC(=O)c1[nH]c2ccccc2c1N=C(C)N(CC)CC,4%
15,COc1cccc2c(C)c(C(=O)O)[nH]c12,14%
16,COCCCNC(=O)c1c(F)c(F)c(F)c(F)c1F,5%
17,O=C(CCn1c(=O)oc2ccccc21)Nc1ccon1,5%
18,COc1cc(C2C(C(=O)Nc3ccc(F)cc3)=C(C)Nc3nc(CCCO)nn32)cc(OC)c1OC (centres undefined),9%
19,OCCCN1c2ccccc2Nc2nnc(-c3ccccc3)cc21,2%
20,C=C1c2cc(CC)ccc2NC(=O)N1c1ccc(C)cc1,4%
21,CCc1nnc(NC(=O)CCC(=O)O)s1,1%
22,COc1cc(-c2nnc(Cn3cc(C(F)(F)F)ccc3=O)o2)cc(OC)c1OC,4%
23,CCOP1(=O)C=C(C(C)(C)C)OC1c1ccc(F)cc1 (centres undefined),5%
24,CCN(CC)C(=O)CSc1nnc(-c2ccc(S(=O)(=O)NCc3ccccc3Cl)cc2)o1,6%
25,CCc1c(C)n([O-])c2c([n+]1=O)CCCCC2,4%

row,SMILES,inhibition
1,Cc1noc(NS(=O)(=O)c2ccc(N3CC(O)=C(c4ccccc4)C3=N)cc2)c1C,4%
2,Cn1c(NC(=O)c2ccc3c(c2)OCO3)cc(=O)n(C)c1=O,7%
3,COC(=O)Cc1c(C)c2ccc(OCC(=O)NCc3ccc4c(c3)OCO4)cc2oc1=O,10%
4,O=C(CSc1nc2ncccc2[nH]1)Nc1ccc2c(c1)OCCO2,1%
5,CNC(=O)CSc1nnnn1-c1ccc(C)cc1C,2%
6,CCC(C(=O)Nc1ncccn1)(C(F)(F)F)C(F)(F)F,1%
7,COc1ccc(C2/C(=C(/O)c3ccccc3)C(=O)C(=O)N2c2ncccn2)cc1OC (centres undefined),1%
8,O=C(COC(=O)c1ccccc1C(=O)c1ccccc1)c1ccco1,4%
9,Cc1cc(C)n(C(=O)c2ccc(S(=O)(=O)N3CCCC3)cc2)n1,4%
10,CC1(C)CCCC2=C1CC1C(=O)N(c3ccccc3)C(=O)C1C2 (centres undefined),6%
11,Cc1ccc2cccc(O)c2[n+]1[O-],10%
12,CCOc1ccccc1-n1c(SCC(=O)N2CCCC2)nnc1-c1ccoc1C,4%
13,O=C(CN1C(=O)C2C3C=CC(C3)C2C1=O)NCC1COc2ccccc2O1 (centres undefined),8%
14,Cn1nnnc1SCc1cc(=O)[nH]c2ccccc12,6%
15,Cc1cc(OCCN2CCCC2)ccc1C(C)C,14%
16,CC1(C)CC(=O)c2sc(N)nc2C1,3%
17,CCOC(=O)C1CCN(C(=O)Cn2cc(C#N)c3ccccc32)CC1,5%
18,COc1ccc(-c2nn(-c3ccccc3)cc2C(=O)Nc2nc(CC(C)=O)ns2)cc1,4%
19,CCOC(=O)CCCNC(=O)CN1C(=O)NC(CCc2ccccc2)C1=O (centres undefined),5%
20,Cc1ccc(CCn2c3c(c4ccccc42)CN(C)CC3)cn1,2%
21,CC(C)C1Cc2c(sc3c2c(=O)n(-c2ccccc2)c2nncn32)CO1 (centres undefined),3%
22,CN1c2ccccc2-c2nc3ccccc3n2C1c1ccco1 (centres undefined),6%
23,C=CCn1c(COc2ccccc2)nnc1SCC(=O)NCC(=O)OCC,3%
24,Cc1cccc(OCC(O)Cn2c(=N)n(CCN3CCOCC3)c3ccccc32)c1 (centres undefined),6%
